The target of this experiment is pT7_6His-AlfaTag-HOXD13 (human, UniProt P35453 263-343). The experiment in a line: PADIT-seq. The settings on record: dsDNA, one strand shown.
pT7_6His-AlfaTag-HOXD13, sequence (P35453 263-343): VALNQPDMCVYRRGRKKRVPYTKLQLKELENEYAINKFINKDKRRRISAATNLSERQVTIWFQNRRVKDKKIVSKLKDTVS
With “CTCGAGGATATCAAGATCTGGCCTCGGCACATTAAAAGGAACCTCTAGCTAGCCGACTCACTATAGGGATAATCGCCCTGAGCAAAGACC”, the binding signal amounted to 2.06 ± 0.09 log2FC. The value for “CTCGAGGATATCAAGATCTGGCCTCGGCTCTCCACGCGGAACCTCTAGCTAGCCGACTCACTATAGGGATAATCGCCCTGAGCAAAGACC” was -0.925 ± 0.119 log2FC; that for “CTCGAGGATATCAAGATCTGGCCTCGGCCTTTTAGAAGGAACCTCTAGCTAGCCGACTCACTATAGGGATAATCGCCCTGAGCAAAGACC” was 0.357 ± 0.088 log2FC; that for “CTCGAGGATATCAAGATCTGGCCTCGGCCGCATACGCGGAACCTCTAGCTAGCCGACTCACTATAGGGATAATCGCCCTGAGCAAAGACC” was -1.09 ± 0.122 log2FC. With “CTCGAGGATATCAAGATCTGGCCTCGGCATTTTACCTGGAACCTCTAGCTAGCCGACTCACTATAGGGATAATCGCCCTGAGCAAAGACC” the figure was -0.0491 ± 0.129 log2FC; with “CTCGAGGATATCAAGATCTGGCCTCGGCTTTTTAGGTGGAACCTCTAGCTAGCCGACTCACTATAGGGATAATCGCCCTGAGCAAAGACC”, -0.0749 ± 0.107 log2FC.

“CTCGAGGATATCAAGATCTGGCCTCGGCCTTTTACCTGGAACCTCTAGCTAGCCGACTCACTATAGGGATAATCGCCCTGAGCAAAGACC” came in with a binding signal of -0.0573 ± 0.0997 log2FC. The value for “CTCGAGGATATCAAGATCTGGCCTCGGCGCGATAAAAGGAACCTCTAGCTAGCCGACTCACTATAGGGATAATCGCCCTGAGCAAAGACC” was 1.22 ± 0.0747 log2FC; that for “CTCGAGGATATCAAGATCTGGCCTCGGCGTTTTAGACGGAACCTCTAGCTAGCCGACTCACTATAGGGATAATCGCCCTGAGCAAAGACC” was -0.509 ± 0.117 log2FC; that for “CTCGAGGATATCAAGATCTGGCCTCGGCCTACTAAAAGGAACCTCTAGCTAGCCGACTCACTATAGGGATAATCGCCCTGAGCAAAGACC” was 1.25 ± 0.0954 log2FC. With “CTCGAGGATATCAAGATCTGGCCTCGGCGCTCTAAAAGGAACCTCTAGCTAGCCGACTCACTATAGGGATAATCGCCCTGAGCAAAGACC” the figure was 0.0795 ± 0.0859 log2FC; with “CTCGAGGATATCAAGATCTGGCCTCGGCTGACCACGCGGAACCTCTAGCTAGCCGACTCACTATAGGGATAATCGCCCTGAGCAAAGACC”, -1.02 ± 0.112 log2FC.

“CTCGAGGATATCAAGATCTGGCCTCGGCGTAATAAAAGGAACCTCTAGCTAGCCGACTCACTATAGGGATAATCGCCCTGAGCAAAGACC” came in with a binding signal of 2.86 ± 0.0699 log2FC.

“CTCGAGGATATCAAGATCTGGCCTCGGCATTTTAATGGGAACCTCTAGCTAGCCGACTCACTATAGGGATAATCGCCCTGAGCAAAGACC” registered a binding signal of 2.51 ± 0.077 log2FC. Sequence “CTCGAGGATATCAAGATCTGGCCTCGGCATTTTACACGGAACCTCTAGCTAGCCGACTCACTATAGGGATAATCGCCCTGAGCAAAGACC” had a binding signal of 2.19 ± 0.0742 log2FC. The value for “CTCGAGGATATCAAGATCTGGCCTCGGCCGCCCAGCGGGAACCTCTAGCTAGCCGACTCACTATAGGGATAATCGCCCTGAGCAAAGACC” was -0.602 ± 0.194 log2FC. With “CTCGAGGATATCAAGATCTGGCCTCGGCCTTTTATTTGGAACCTCTAGCTAGCCGACTCACTATAGGGATAATCGCCCTGAGCAAAGACC” the figure was 2.69 ± 0.0648 log2FC; with “CTCGAGGATATCAAGATCTGGCCTCGGCTTTTTAGGGGGAACCTCTAGCTAGCCGACTCACTATAGGGATAATCGCCCTGAGCAAAGACC”, 1.5 ± 0.0951 log2FC. The sequence “CTCGAGGATATCAAGATCTGGCCTCGGCCTTTTACAGGGAACCTCTAGCTAGCCGACTCACTATAGGGATAATCGCCCTGAGCAAAGACC” returned a binding signal of 2.83 ± 0.0828 log2FC. In turn, “CTCGAGGATATCAAGATCTGGCCTCGGCCGCCCAAAGGGAACCTCTAGCTAGCCGACTCACTATAGGGATAATCGCCCTGAGCAAAGACC” had a binding signal of -0.802 ± 0.123 log2FC. Sequence “CTCGAGGATATCAAGATCTGGCCTCGGCACTTGGGCGGGAACCTCTAGCTAGCCGACTCACTATAGGGATAATCGCCCTGAGCAAAGACC” yielded a binding signal of -1.04 ± 0.114 log2FC. Sequence “CTCGAGGATATCAAGATCTGGCCTCGGCAGTCTAAAAGGAACCTCTAGCTAGCCGACTCACTATAGGGATAATCGCCCTGAGCAAAGACC” came in with a binding signal of -0.665 ± 0.0999 log2FC. With “CTCGAGGATATCAAGATCTGGCCTCGGCTTTTTACGGGGAACCTCTAGCTAGCCGACTCACTATAGGGATAATCGCCCTGAGCAAAGACC” the figure was 3.16 ± 0.0883 log2FC; with “CTCGAGGATATCAAGATCTGGCCTCGGCCTTTTAACGGGAACCTCTAGCTAGCCGACTCACTATAGGGATAATCGCCCTGAGCAAAGACC”, 1.98 ± 0.0882 log2FC; with “CTCGAGGATATCAAGATCTGGCCTCGGCCGCCCATTCGGAACCTCTAGCTAGCCGACTCACTATAGGGATAATCGCCCTGAGCAAAGACC”, -0.894 ± 0.121 log2FC. Sequence “CTCGAGGATATCAAGATCTGGCCTCGGCGGCATAAAAGGAACCTCTAGCTAGCCGACTCACTATAGGGATAATCGCCCTGAGCAAAGACC” registered a binding signal of 0.675 ± 0.0684 log2FC. “CTCGAGGATATCAAGATCTGGCCTCGGCTAAGTAAAAGGAACCTCTAGCTAGCCGACTCACTATAGGGATAATCGCCCTGAGCAAAGACC” came in with a binding signal of 0.166 ± 0.108 log2FC. The value for “CTCGAGGATATCAAGATCTGGCCTCGGCATTTTAAGTGGAACCTCTAGCTAGCCGACTCACTATAGGGATAATCGCCCTGAGCAAAGACC” was 1.18 ± 0.0951 log2FC. The value for “CTCGAGGATATCAAGATCTGGCCTCGGCATTTTAGTGGGAACCTCTAGCTAGCCGACTCACTATAGGGATAATCGCCCTGAGCAAAGACC” was 1.61 ± 0.0939 log2FC. With “CTCGAGGATATCAAGATCTGGCCTCGGCCTGATAAAAGGAACCTCTAGCTAGCCGACTCACTATAGGGATAATCGCCCTGAGCAAAGACC” the figure was 1.73 ± 0.0914 log2FC; with “CTCGAGGATATCAAGATCTGGCCTCGGCCGCCCAACTGGAACCTCTAGCTAGCCGACTCACTATAGGGATAATCGCCCTGAGCAAAGACC”, -1.02 ± 0.119 log2FC. With “CTCGAGGATATCAAGATCTGGCCTCGGCTTTTTAACCGGAACCTCTAGCTAGCCGACTCACTATAGGGATAATCGCCCTGAGCAAAGACC”, the binding signal was 0.739 ± 0.095 log2FC. The value for “CTCGAGGATATCAAGATCTGGCCTCGGCGTTATAAAAGGAACCTCTAGCTAGCCGACTCACTATAGGGATAATCGCCCTGAGCAAAGACC” was 2.4 ± 0.0697 log2FC. With “CTCGAGGATATCAAGATCTGGCCTCGGCATTATAAAAGGAACCTCTAGCTAGCCGACTCACTATAGGGATAATCGCCCTGAGCAAAGACC” the figure was 2.37 ± 0.0729 log2FC; with “CTCGAGGATATCAAGATCTGGCCTCGGCATTTTAAAAGGAACCTCTAGCTAGCCGACTCACTATAGGGATAATCGCCCTGAGCAAAGACC”, 2.49 ± 0.0611 log2FC; with “CTCGAGGATATCAAGATCTGGCCTCGGCTGTTTAAAAGGAACCTCTAGCTAGCCGACTCACTATAGGGATAATCGCCCTGAGCAAAGACC”, 1.97 ± 0.0666 log2FC. The value for “CTCGAGGATATCAAGATCTGGCCTCGGCCGCACGCGCGGAACCTCTAGCTAGCCGACTCACTATAGGGATAATCGCCCTGAGCAAAGACC” was -0.992 ± 0.148 log2FC; that for “CTCGAGGATATCAAGATCTGGCCTCGGCATTTTATCGGGAACCTCTAGCTAGCCGACTCACTATAGGGATAATCGCCCTGAGCAAAGACC” was 1.85 ± 0.0758 log2FC; that for “CTCGAGGATATCAAGATCTGGCCTCGGCTAGGTAAAAGGAACCTCTAGCTAGCCGACTCACTATAGGGATAATCGCCCTGAGCAAAGACC” was -0.394 ± 0.106 log2FC.

(Values after publication doi:10.1101/2024.03.05.583629.)
